SMILES strings stand for the structures. Hit rate of the full screen: of about 69,000 compounds, about 8,600 (12%) showed an effect of 50% or more. What follows is part of a selection rich in strong results, with near analogues and random picks from the rest.

This experiment has as its system Plasmodium berghei. Kind of experiment: Screen against P. berghei liver stage (PbLuc), transformed with Luciferase, at 10uM. As to conditions: tested at 10 uM. Type of experiment: functional, HepG2.
Take `O=C(NCC1CCN(c2ccncc2)CC1)C(O)c1ccccc1` (stereo not drawn): the INHIBITION is 36.4%. As for `CNC(=O)[C@H]1C[C@H]2CN(Cc3ccccc3)C[C@@H]1O2`, the figure is 1.7%; as for `CNc1cc(N2CCCC2CNCc2csc(C)n2)ncn1` (stereo not drawn), 29.425%. As for `CC(CN1CCOCC1)OC(=O)c1ccccc1I` (stereo not drawn), the INHIBITION was 38.9%. As to `Cn1nnc(NCc2ccc(-c3ccc(Br)cc3)o2)n1`, the INHIBITION came out at 0.868%.

`CCC(=O)N1CCC(c2nc(O)c3c(n2)CN(C2CCCCC2)CC3)C1` (stereo not drawn): the INHIBITION was found to be 38.8%. As for `COCCOc1ccnc(-c2noc([C@@H]3CCCN3CC(C)(C)C)n2)c1`, the figure is 53.2%; as for `Cc1nnc(CN(Cc2ccc3c(c2)OCO3)C2CCC(C)CC2)o1` (stereo not drawn), -45.9%. For the molecule `c1cc(-c2nnc(C3CCCN(CC4CCCCC4)C3)o2)ccn1` (stereo not drawn), the INHIBITION is listed as 38.8%. For `Cc1ccoc1C(=O)N1CCc2ncnc(-c3cnn(C)c3)c2CC1`, the INHIBITION was found to be -49.8%. As for `Cc1ccnn1CC(=O)Nc1cc(-c2ccncc2)[nH]n1`, the figure is 63.4%; as for `CN(Cc1n[nH]c2c1CCC2)c1nc(C2CCCC2)nc2c1CNC2`, 26.8%; as for `Cn1ccnc1CC1CCCN(C(=O)NCCOc2cccnc2)C1` (stereo not drawn), 44.5%. As for `CC(=O)NCC(=O)N1CCOCC(Cc2ccc3c(ccn3C)c2)C1` (stereo not drawn), the figure is -2.995%; as for `CN(C)CCn1ccnc1C1CCN(c2cc(N)nc(N)n2)CC1`, 50.5%. As for `Cc1nc2[nH]cnc(NCCCN3CCOCC3)c-2n1`, the figure is 5.03%; as for `Cc1ccc(NC(=O)N2CCOC(C(N)=O)C2)cc1C(F)(F)F` (stereo not drawn), -14.3%.

Regarding `Cc1cccc(C(=O)Nc2c(C(=O)N(C)C)nn(C)c2C)c1`, the INHIBITION worked out at 35%.

Turning to `O=C(NC1CC1)C1CCN(c2snc3ccccc23)CC1`, the INHIBITION is reported as 37.9%. As for `COCC1CN(C(=O)c2ccnnc2)Cc2ncnn2C1` (stereo not drawn), the figure is -41.6%; as for `CN(CCc1ccccn1)C(=O)c1cccs1`, 50.8%; as for `COc1cccc(OCCNS(=O)(=O)Cc2ccccc2)c1`, 10.7%. As for `O=S(=O)(NCC(O)c1ccc(C(F)(F)F)cc1)C1CC1` (stereo not drawn), the figure is 72.2%. As for `CCc1nc(CN(C)C2CCN(CCc3cccs3)C2)no1` (stereo not drawn), the figure is -79.1%; as for `N#CCCN(C(=O)CN1CCCC1C1CCCCC1)c1ccccc1` (stereo not drawn), 5.14%.

For `CCOCCCNC(=O)Cc1cccs1`, the INHIBITION was 30.8%. For `CCOCCCNC(=O)CN(c1cc(C)cc(C)c1)S(C)(=O)=O`, the INHIBITION turned out to be 34.2%. As for `Cc1ccc(S(=O)(=O)N2C[C@H]3C[C@H](NC(=O)c4cscn4)[C@H]3C2)cc1`, the figure is 25.6%; as for `CSCc1ccc(C(=O)NCCCNc2ccc(C(F)(F)F)cn2)cc1`, 60.95%.

On to `CO[C@@H]1CN(S(=O)(=O)c2cn(C)cn2)[C@@H]2CCCO[C@@H]21`, for which the INHIBITION amounted to -66.7%. As for `CC(=O)Nc1nc(CNc2ccccc2CCC(F)(F)F)cs1`, the figure is 42.6%; as for `CN(CCc1ccccn1)CCc1nccs1`, 40.9%.

With `COC[C@@]12CC[C@@H](N3CCOCC3)C[C@H]1CCN(c1ncccc1Cl)C2`, the INHIBITION was 13.5%. As for `CC(=O)N1CCN(Cc2cccc3c2sc2ccccc23)CC(O)C1` (stereo not drawn), the figure is 84.6%. As for `O=C(Cc1ccc2c(c1)CCC2)N1CCCC1Cn1cccn1` (stereo not drawn), the figure is 2.79%; as for `C[C@@H]1CN(S(C)(=O)=O)C[C@]12CCN(Cc1cccnc1)C2=O`, -28.2%. With `COc1cccc(Cn2c(=O)n(C)c(=O)c3sccc32)c1`, the INHIBITION is on record as 50.5%. In the case of `O=C(NCC1CC1)c1cc(Br)cnc1N1CCCCC1`, the INHIBITION turned out to be 16.4%. As for `CC(C)N(C)Cc1nnc2n1CCCN(S(=O)(=O)C1CC1)C2`, the figure is 36.4%; as for `Cc1cccc(C(=O)N2C[C@@H]3COC[C@@H](CC(=O)N4CCCC4)[C@@H]3C2)n1`, -69.3%; as for `Clc1cccc(C(NCc2ncc[nH]2)c2ccccn2)c1` (stereo not drawn), 83.2%. As for `COc1c(CNC2CCc3ccccc32)c(C)nn1C` (stereo not drawn), the figure is -63.3%.

Take `Cc1cnc(NC(=O)c2ccc(C3CCCN3CC(C)C)s2)s1` (stereo not drawn): the INHIBITION came out at 64%. Consider `Cc1ccc(CN2CCC3(CC2)CCN(Cc2ccco2)CC3)cc1`, for which the INHIBITION is recorded as -13.7%. As for `CCS(=O)(=O)N1CCC2(CCN(Cc3cccc(OC)c3)CC2)CC1`, the figure is 34.6%; as for `CCN(CC)S(=O)(=O)N1CCCN(CC2CCCO2)CC1` (stereo not drawn), 41.7%. As for `COc1ccccc1-n1nc(-c2ccco2)n(CC(N)=O)c1=O`, the figure is 30.9%; as for `CCCn1nc(C)c(CN(CCN(C)C)Cc2ccccn2)c1C`, 13.7%.

Regarding `CCSCCNc1nc(-c2ccccn2)nc2c1c(C)nn2C`, the INHIBITION worked out at 51.3%. As to `Cc1ccc(C(NC(=O)CN2CCc3cncnc3C2)C2CC2)cc1` (stereo not drawn), the INHIBITION was determined as 34.2%. As for `Cc1oc(-c2nc(C#N)c(NCC(C)C)o2)cc1S(=O)(=O)N1CCCC1`, the figure is 22.6%; as for `CC(C)c1cc(C(F)(F)F)n2nc(C3CCN(S(C)(=O)=O)C3)cc2n1` (stereo not drawn), 43.05%. As to `CC(C)c1cc(N2CCC(N)CC2)n2nccc2n1`, the INHIBITION came to -6.53%.
